This note sets out measurements from PubChem BioAssay.

A short description of test [1]: reducers of endogenous Her2 protein level, primary screen, SKBR3 breast tumor cells, AlphaScreen, ATP viability (AID 461;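 active = Her2 level under about 52% in both replicate screens, with viability over 70% of control, limit read from the data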;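 as to Her2 level: lower value means less Her2 protein in the cells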;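 as to viability: percent of carrier control wells set as 100% viability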). The note with it: 18-24 h, measured here: SKBR3 viability, ATP luminescence, at 10 µM.
Test [2] deals with Receptor tyrosine-protein kinase erbB-2 (Homo sapiens) (UniProt P04626). The test is described as above. The note with it: 18-24 h, at 10 µM, stronger effect = lower value.
A short description of test [3]: SK-BR-3 cell growth inhibitors, pilot screen, 24 h, human (AID 572;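 active = viability at or below 10% of carrier control in both of two separate runs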;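 also: compound exposure lasted between 18 and 24 h rather than exactly 24 h; 100% = carrier-treated control wells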). The note with it: SK-BR-3 viability, CellTiter-Glo luminescence, at 10 µM, stronger effect = lower value. (In ATP-based viability assays light output follows the ATP content of the culture.)
A short description of test [4]: HUVEC growth inhibition – cell-based, human, primary screen (AID 575;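 active = viability at or below 30% in both replicate assays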;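 also: 100% = median of untreated cell wells with 0.1% DMSO on each plate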). To be noted: HUVEC proliferation, CellTiter-Glo luminescence, 72 h; at 10 µM; stronger effect = lower value.
A short description of test [5]: growth inhibitors of H69AR lung tumor, primary screen, human, duplicate replicates (AID 580;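 active = viability at or under a set limit in both replicates, limit being median viability minus 3 SD, cut at about 48% in these data, passing the limit was not always enough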;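 also: 100% = mean luminescence of untreated wells and 0% = no signal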). To be noted: H69AR lung tumor cells viability, ATP luminescence, 72 h; at 10 µM; stronger effect = lower value.
The nature of test [6]: reversal of MRP1-mediated doxorubicin resistance, pilot screen, H69AR cells, doxorubicin co-treatment (AID 601;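 active = viability loss from added drug above about 55%, and viability with drug at most 40%, in both replicates, limit read from the data, passing the limit was not always enough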). To be noted: CellTiter-Glo, 72 h, at 10 µM; for differential viability (reversal): stronger effect = higher value.
Test [7] in a line: 384-well plate pilot, post-Golgi transport modulator project, inhibition of yeast transport mutant growth (AID 636; in the data active = inhibition above about 31%). To be noted: absorbance 615 nm, about 18 h, stronger effect = higher value.
Test [8] can be described thus: growth suppression of yeast trafficking mutant, preliminary HTS, modulators of trafficking downstream of Golgi apparatus project, 1536-format plate, OD 615 nm (AID 637; in the data active = inhibition above about 30%). To be noted: yeast transport mutant growth, absorbance 615 nm, 18 h; stronger effect = higher value.
Test [9] can be described thus: OD615 S. cerevisiae growth inhibition, permissive medium, pilot counter-assay, permissive growth control for S. cerevisiae lifespan shortening project (AID 705;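 active = growth inhibition above 25% in both replicates, a cutoff set 3 SD above the mean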). To be noted: OD615, 24 h, at 10 µM, stronger effect = higher value.
Test [10] can be described thus: Restrictive medium S. cerevisiae growth inhibition, OD615, pilot screen of yeast lifespan reduction project, restrictive growth control (AID 706;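 active = growth inhibition above a set limit, 3 SD over mean compound inhibition, in both replicates, cut at about 43% in these data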;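 also: modified DeaD lifespan yeast strain shifted to restrictive glucose medium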). To be noted: OD615, 48 h, at 10 µM, stronger effect = higher value.
The nature of test [11]: viability gain of MRP-1-high H69AR cells under doxorubicin, pilot screen, MRP-1 activator project, CellTiter-Glo, duplicate (AID 807;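 active = viability increase at or above a cutoff of the median across tested compounds plus 3 SD, cut at about 8.5% in these data, passing the limit was not always enough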;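 also: compound pretreatment 18-22 h then 72 h combined with doxorubicin; 0% = doxorubicin alone and 100% = vehicle without doxorubicin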). The note with it: H69AR viability with doxorubicin, CellTiter-Glo luminescence; at 10 µM; stronger effect = higher value.
A short description of test [12]: growth suppression of beta-catenin knockout HCT116, pilot screen, human colon tumor cells (AID 823;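 active = cell viability at or below a set limit in both duplicate runs, the limit being the all-compound median minus 4 SD, cut at about 23% in these data, passing the limit was not always enough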;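 also: 0% = wells killed by 20 µM Hyamine and 100% = untreated DMSO cell wells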). To be noted: CellTiter-Glo, 60 h, at 10 µM, stronger effect = lower value.
Test [13] can be described thus: growth suppression of PTEN-deleted HCT116, pilot screen, cell-based, HCT116 clonal line, CellTiter-Glo (AID 824).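 Also: 0% = 20 µM Hyamine control and 100% = vehicle cell control.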 To be noted: 60 h, at 10 µM, stronger effect = lower value.
Test [14] can be described thus: inhibitors of the yeast RAM network, pilot screen, dse1pr::URA3 reporter, 5-FOA selection (AID 869;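 active = inhibition over a set limit, the all-compound mean plus 3 SD, in both replicate runs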;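 also: 0% = DMSO wells with no growth and 100% = 10 µM 1-NA-PP1 with full growth; RAM network block rescues cells from 5-FOA so hits raise OD615 growth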). The note with it: S. cerevisiae dse1pr::URA3 5-FOA growth, OD615, 2 d; at 10 µM; stronger effect = higher value; strain carries analog-sensitive mutant Cbk1 kinase.
A short description of test [15]: RAM signaling pathway blockade in yeast – S. cerevisiae, Pdr1DBD-CYC8 efflux-inhibited sensitized strain, primary screen (AID 1298;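 active = RAM network inhibition above 8.4% in each of two replicates, 3 SD over the compound average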;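 also: 0% = DMSO untreated cells without growth and 100% = 10 µM 1-NA-PP1 full growth; higher means more yeast growth rescued from 5-FOA killing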). To be noted: S. cerevisiae cbk1-as DSE1-URA3 strain, 5-FOA growth OD615, 2 d; at 50 µM; stronger effect = higher value.
The mark [16] stands for this setting: H69AR cells + 2 uM doxorubicin, measured here: viability with 2 uM doxorubicin, stronger effect = lower value.
The mark [17] stands for this setting: H69AR cells, compound alone cytotoxicity.

Inconclusive results are not listed. Activity calls are given as the source filed them.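 The calls were made as follows, unless noted: active = viability at or below 27.92% in each of two runs, the all-compound median minus 4 SD; inconclusive = no clear call, values can overlap the other calls; inactive = the rest.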

Receptor tyrosine-protein kinase erbB-2 (Homo sapiens), sequence (P04626 whole entry, looked up): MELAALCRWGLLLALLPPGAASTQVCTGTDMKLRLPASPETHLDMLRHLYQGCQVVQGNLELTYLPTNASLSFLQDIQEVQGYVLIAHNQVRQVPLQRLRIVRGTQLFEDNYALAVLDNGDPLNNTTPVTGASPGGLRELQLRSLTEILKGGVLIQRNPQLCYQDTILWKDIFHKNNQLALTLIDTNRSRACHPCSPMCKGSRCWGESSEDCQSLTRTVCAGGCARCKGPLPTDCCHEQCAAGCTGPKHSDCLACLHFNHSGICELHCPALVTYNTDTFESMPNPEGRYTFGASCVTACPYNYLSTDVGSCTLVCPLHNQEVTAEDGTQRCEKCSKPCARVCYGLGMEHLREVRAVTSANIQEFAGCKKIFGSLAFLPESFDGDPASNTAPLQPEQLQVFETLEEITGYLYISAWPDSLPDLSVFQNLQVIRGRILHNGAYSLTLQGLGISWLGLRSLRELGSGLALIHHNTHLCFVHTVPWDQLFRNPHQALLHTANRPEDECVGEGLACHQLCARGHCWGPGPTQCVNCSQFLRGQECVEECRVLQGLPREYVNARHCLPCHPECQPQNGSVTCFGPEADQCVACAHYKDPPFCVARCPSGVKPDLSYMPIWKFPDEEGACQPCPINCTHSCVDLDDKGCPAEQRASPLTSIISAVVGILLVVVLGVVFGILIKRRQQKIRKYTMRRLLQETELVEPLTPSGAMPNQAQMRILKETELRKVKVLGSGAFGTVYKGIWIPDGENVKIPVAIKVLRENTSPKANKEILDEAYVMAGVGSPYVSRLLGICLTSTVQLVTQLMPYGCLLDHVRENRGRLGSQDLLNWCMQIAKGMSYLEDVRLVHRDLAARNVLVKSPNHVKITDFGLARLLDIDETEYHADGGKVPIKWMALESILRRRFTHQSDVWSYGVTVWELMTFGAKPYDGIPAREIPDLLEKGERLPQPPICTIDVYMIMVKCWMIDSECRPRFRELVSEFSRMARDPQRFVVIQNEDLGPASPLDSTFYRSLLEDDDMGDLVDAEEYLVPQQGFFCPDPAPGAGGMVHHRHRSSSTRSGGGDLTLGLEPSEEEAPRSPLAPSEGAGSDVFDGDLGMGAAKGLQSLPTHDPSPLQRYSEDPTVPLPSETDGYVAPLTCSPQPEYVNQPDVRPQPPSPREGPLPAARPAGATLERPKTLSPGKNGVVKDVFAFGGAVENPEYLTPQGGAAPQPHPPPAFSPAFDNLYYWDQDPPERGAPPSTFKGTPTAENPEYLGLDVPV

Regarding `COc1ccc(CNC(=O)c2cnc3n(c2=O)CCS3)cc1`, the viability is 81.5% in [1]; 81.5% (inactive) in test [3]; 90.6% (inactive) in test [4]; 94.9% (inactive) in test [5]; 97.9% in test [6] (setting [16]); 94.9% in [6] (setting [17]). Further, the viability in test [12] was 95.8% (inactive); in [13], 98.3% (inactive). Also, in [2], the Her2 level is 87.5% (inactive). In addition, in test [6] (H69AR cells + 2 uM doxorubicin), the differential viability (reversal) was -3.02% (inactive). The inhibition in [7] was -3.87% (inactive); in [8] it was -2.17% (inactive); in [14] it was 3.5% (inactive). Moreover, the growth inhibition was 5.72% (inactive) in [9] and 4.27% (inactive) in [10]. In addition, the viability increase in test [11] was -1.21% (inactive). Also, in test [15], the RAM network inhibition was 2.5% (inactive).

As to `COc1ccc(-c2nnc(SCC(=O)NC(C)c3ccccc3)o2)cc1` (stereo not given), the viability in [1] is 94%; in [3] it was 94% (inactive); in test [4], 82% (inactive); in [5] it was 100% (inactive); in test [6] (setting [16]) it was 94.4%; in test [6] (setting [17]), 100%. The viability is 90.8% (inactive) in test [12] and 89.8% (inactive) in test [13]. Further, the Her2 level in test [2] was 102% (inactive). The differential viability (reversal) in test [6] (H69AR cells + 2 uM doxorubicin) is 5.95% (inactive). Further, the inhibition in test [7] was 1.87% (inactive); in test [8], 2.33% (inactive); in test [14], 1.37% (inactive). Moreover, the growth inhibition was -4.83% (inactive) in [9] and -1.46% (inactive) in test [10]. The viability increase in test [11] was -3.41% (inactive). Further, the RAM network inhibition in test [15] is 6.94% (inactive).

As to `CC1CCN(C(=O)CSc2nc3c(cnn3-c3ccccc3)c(=O)[nH]2)CC1`, the viability in [1] is 82.5%; in test [3], 82.5% (inactive); in [4], 72.1% (inactive); in test [5] it was 72% (inactive); in test [6] (setting [16]) it was 64.4%; in test [6] (setting [17]) it was 72%. Besides, the values for the viability in test [12] and in test [13] were 98.3% (inactive) and 91.1% (inactive), respectively. Further, in [2], the Her2 level is 92% (inactive). Moreover, the differential viability (reversal) in [6] (H69AR cells + 2 uM doxorubicin) was 7.54% (inactive). For the same molecule, the inhibition is -0.64% (inactive) in test [7], 1.67% (inactive) in test [8] and 1.47% (inactive) in test [14]. The values for the growth inhibition in [9] and in test [10] were -6.1% (inactive) and -4.26% (inactive), respectively. Also, the viability increase in test [11] was -3.8% (inactive). In [15], the RAM network inhibition was 6.5% (inactive).

Consider `CCOC(=O)N1CCC(Nc2ncnc3c2cnn3-c2ccc(C)cc2C)CC1`, for which the viability in test [1] was 86%; in [3], 86% (inactive); in test [4], 83.4% (inactive); in [5], 72.7% (inactive); in test [6] (setting [16]) it was 30.2%; in [6] (setting [17]), 72.7%. The figures for the viability in [12] and in test [13] were 70.2% (inactive) and 67.4% (inactive), respectively. In addition, the Her2 level in test [2] was 78.5% (inactive). In addition, in [6] (H69AR cells + 2 uM doxorubicin), the differential viability (reversal) is 42.5% (inactive). Further, the values for the inhibition in [7], in test [8] and in [14] were -4% (inactive), 1.5% (inactive) and 0.78% (inactive), respectively. The values for the growth inhibition in [9] and in test [10] were 5.81% (inactive) and -2.8% (inactive), respectively. Further, in test [11], the viability increase is -6.54% (inactive). Moreover, the RAM network inhibition in [15] is 1.71% (inactive).

For `O=C1C2C3C=CC(C3)C2C(=O)N1c1cccc(N2C(=O)C3C4C=CC(C4)C3C2=O)n1` (stereo not given), the viability in test [1] was 91%; in test [3], 91% (inactive); in test [4], 109% (inactive); in test [5], 93.4% (inactive); in [6] (setting [16]), 97.6%; in test [6] (setting [17]) it was 93.4%. In addition, the viability in test [12] and in [13] was 104% (inactive) in each case. The Her2 level in test [2] is 100% (inactive). Besides, the differential viability (reversal) in test [6] (H69AR cells + 2 uM doxorubicin) is -4.17% (inactive). Also, the inhibition was -4.73% (inactive) in test [7], 4.75% (inactive) in test [8] and 3.84% (inactive) in test [14]. For the same molecule, the growth inhibition in test [9] was -12% (inactive); in test [10], -11.8% (inactive). Besides, in [11], the viability increase is -0.89% (inactive). In [15], the RAM network inhibition is 5.46% (inactive).

On to `CCOC(=O)N1CCC(NC(=O)Cn2c3c(c(-c4ccccc4Cl)cc2=O)CCC3)CC1`, for which the viability is 94.5% in test [1]; 94.5% (inactive) in test [3]; 123% (inactive) in test [4]; 89.7% (inactive) in [5]; 89.6% in test [6] (setting [16]); 89.7% in test [6] (setting [17]). Besides, the results for the viability in [12] and in test [13] were 88.8% (inactive) and 91.9% (inactive), respectively. Moreover, in test [2], the Her2 level is 92.5% (inactive). Moreover, the differential viability (reversal) in test [6] (H69AR cells + 2 uM doxorubicin) is 0.145% (inactive). Moreover, the inhibition in [7] was -6.67% (inactive); in [8], -1.67% (inactive); in test [14] it was 2.06% (inactive). In addition, the growth inhibition is -9.94% (inactive) in test [9] and -0.355% (inactive) in [10]. Moreover, in [11], the viability increase is -0.33% (inactive). Besides, the RAM network inhibition in test [15] was 4.05% (inactive).

Consider `O=c1oc2c3c4c(cc2s1)CCCN4CCC3`, for which the viability is 89% in [1]; 89% (inactive) in test [3]; 101% (inactive) in test [4]; 95.6% (inactive) in test [5]; 91.2% in test [6] (setting [16]); 95.6% in test [6] (setting [17]). For the same molecule, the viability in [12] is 101% (inactive); in test [13], 97.1% (inactive). Also, the Her2 level in test [2] was 86% (inactive). Also, the differential viability (reversal) in test [6] (H69AR cells + 2 uM doxorubicin) was 4.35% (inactive). Further, the figures for the inhibition in test [7], in [8] and in test [14] were -4.42% (inactive), -2% (inactive) and 1.76% (inactive), respectively. The growth inhibition in test [9] is 2.12% (inactive); in test [10] it was -7.54% (inactive). Moreover, the viability increase in test [11] is -3.91% (inactive). Besides, in [15], the RAM network inhibition was 6.79% (inactive).

Turning to `CC1=C(C(=O)OCc2ccccc2)C(c2ccco2)n2ncnc2N1` (stereo not given), the viability was 98.5% in test [1]; 98.5% (inactive) in [3]; 87.1% (inactive) in test [4]; 112% (inactive) in test [5]; 88.7% in [6] (setting [16]); 112% in test [6] (setting [17]). The viability in test [12] is 92.8% (inactive); in test [13], 89% (inactive). For the same molecule, the Her2 level in test [2] was 95% (inactive). In addition, in [6] (H69AR cells + 2 uM doxorubicin), the differential viability (reversal) is 23% (inactive). The inhibition in [7] was -2.95% (inactive); in test [8] it was 2.67% (inactive); in test [14], 0.83% (inactive). Moreover, the growth inhibition in [9] is 3.25% (inactive); in test [10], -3.8% (inactive). For the same molecule, the viability increase in test [11] is -2.11% (inactive). The RAM network inhibition in test [15] is 1.02% (inactive).

Turning to `CCOC(=O)c1nc2sc3c(c2c(=O)[nH]1)CCCC3`, the viability is 80.5% in [1]; 80.5% (inactive) in test [3]; 93.8% (inactive) in [4]; 83.5% (inactive) in test [5]; 87.2% in [6] (setting [16]); 83.5% in test [6] (setting [17]). Further, the viability in [12] was 107% (inactive); in test [13], 99.3% (inactive). Further, in test [2], the Her2 level was 100% (inactive). Further, the differential viability (reversal) in [6] (H69AR cells + 2 uM doxorubicin) was -3.7% (inactive). For the same molecule, the inhibition was -2.31% (inactive) in [7], -16% (inactive) in test [8] and 2.02% (inactive) in test [14]. For the same molecule, the values for the growth inhibition in test [9] and in test [10] were 10.2% (inactive) and 12.2% (inactive), respectively. Besides, the viability increase in test [11] is -1.32% (inactive). The RAM network inhibition in test [15] is 3.93% (inactive).

`O=C(CN1CCN(Cc2ccccc2F)C1=O)NCc1cccnc1`: the viability is 94.5% in test [1]; 94.5% (inactive) in [3]; 108% (inactive) in test [4]; 107% (inactive) in test [5]; 90.4% in test [6] (setting [16]); 107% in [6] (setting [17]). Further, the values for the viability in test [12] and in [13] were 100% (inactive) and 94.6% (inactive), respectively. Besides, in test [2], the Her2 level was 94.5% (inactive). Moreover, the differential viability (reversal) in [6] (H69AR cells + 2 uM doxorubicin) was 17% (inactive). In addition, the inhibition was -3.87% (inactive) in [7], -1.97% (inactive) in test [8] and 0.605% (inactive) in [14]. The values for the growth inhibition in test [9] and in [10] were 2.81% (inactive) and 6.51% (inactive), respectively. For the same molecule, the viability increase in [11] is -1.65% (inactive). In addition, the RAM network inhibition in [15] was 3.14% (inactive).

By viability is commonly meant a read-out of living cells in per cent, often relative to untreated cells. The term inhibition denotes the drop in the measured response relative to a control, in per cent.
